# From PubChem BioAssay (NCI)
# Where “and” joins values, the source holds several entries; their conditions need not be identical. Identical values can stand only once. Compounds without any hit were thinned out: in the full panel of roughly 83,000, 20% have a hit.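 Testing used 96-well plates and a 48-hour single-concentration exposure. Example: -40 means 40% of the starting cells died.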 Calls of active or inactive are those of the source. Rule for the calls: active = growth percent below 10; inactive = the rest.
# Columns and labels:
# Experiment in all cases: NCI-60 one-dose screen, 48 h (100 = growth as untreated, 0 = no growth, -100 = all killed)
# HCT-15 colon = tested on: HCT-15 colon
# HT29 colon = tested on: HT29 colon
# SNB-75 CNS = tested on: SNB-75 CNS
# SNB-19 CNS = tested on: SNB-19 CNS
# U251 CNS = details: 10 µM unless noted
# PC-3 prostate = tested on: PC-3 prostate
# SK-MEL-5 melanoma = tested on: SK-MEL-5 melanoma
# UACC-62 melanoma = tested on: UACC-62 melanoma
# LOX IMVI melanoma = details: 10 µM unless noted
# SK-MEL-28 melanoma = tested on: SK-MEL-28 melanoma
# SK-MEL-2 melanoma = tested on: SK-MEL-2 melanoma
# EKVX NSCLC = tested on: EKVX NSCLC
# SN12C renal = tested on: SN12C renal
# UO-31 renal = tested on: UO-31 renal
# TK-10 renal = tested on: TK-10 renal
# ACHN renal = tested on: ACHN renal
# CAKI-1 renal = tested on: CAKI-1 renal
# A498 renal = tested on: A498 renal
# CCRF-CEM leukemia = tested on: CCRF-CEM leukemia
# MOLT-4 leukemia = tested on: MOLT-4 leukemia
smiles,measurement,setting,value
O=C(O)COc1ccc(OCC(=O)O)cc1,growth,HCT-15 colon; 10 µM,71.7% (inactive)
same,growth,HT29 colon; 10 µM,5.13% (active)
same,growth,SNB-75 CNS; 10 µM,-11.9% (active)
same,growth,SNB-19 CNS; 10 µM,8.27% (active)
same,growth,U251 CNS,-0.509% (active)
same,growth,PC-3 prostate; 10 µM,31% (inactive)
same,growth,SK-MEL-5 melanoma; 10 µM unless noted,2.69% (active)
same,growth,UACC-62 melanoma; 10 µM,-3.08% (active)
same,growth,LOX IMVI melanoma,-64.4% (active)
same,growth,SK-MEL-28 melanoma; 10 µM,53.2% (inactive)
same,growth,SK-MEL-2 melanoma; 10 µM,64.9% (inactive)
same,growth,EKVX NSCLC; 10 µM,51.8% (inactive)
same,growth,SN12C renal; 10 µM,2.58% (active)
same,growth,UO-31 renal; 10 µM,50.5% (inactive)
same,growth,TK-10 renal; 10 µM,20.6% (inactive)
same,growth,ACHN renal; 10 µM,30.1% (inactive)
same,growth,CAKI-1 renal; 10 µM,90.7% (inactive)
same,growth,A498 renal; 10 µM,-14.2% (active)
same,growth,CCRF-CEM leukemia; 10 µM,2.46% (active)
same,growth,MOLT-4 leukemia; 10 µM,9.12% (active)
Clc1cc(Cl)c(Cl)nn1,growth,HCT-15 colon; 10 µM,107% (inactive)
same,growth,HT29 colon; 10 µM,99.2% (inactive)
same,growth,SNB-75 CNS; 10 µM,107% (inactive)
same,growth,SNB-19 CNS; 10 µM,94.2% (inactive)
same,growth,U251 CNS,81.1% (inactive)
same,growth,PC-3 prostate; 10 µM,80.9% (inactive)
same,growth,SK-MEL-5 melanoma; 10 µM unless noted,103% (inactive)
same,growth,UACC-62 melanoma; 10 µM,88.7% (inactive)
same,growth,LOX IMVI melanoma,95.7% (inactive)
same,growth,SK-MEL-28 melanoma; 10 µM,116% (inactive)
same,growth,SK-MEL-2 melanoma; 10 µM,99.9% (inactive)
same,growth,EKVX NSCLC; 10 µM,115% (inactive)
same,growth,SN12C renal; 10 µM,98% (inactive)
same,growth,UO-31 renal; 10 µM,106% (inactive)
same,growth,TK-10 renal; 10 µM,146% (inactive)
same,growth,ACHN renal; 10 µM,113% (inactive)
same,growth,CAKI-1 renal; 10 µM,109% (inactive)
same,growth,A498 renal; 10 µM,109% (inactive)
same,growth,CCRF-CEM leukemia; 10 µM,88.7% (inactive)
O=c1ccn(C2CC(O)C(COC(c3ccccc3)(c3ccccc3)c3ccccc3)O2)c(=O)[nH]1 (centres undefined),growth,HCT-15 colon; 10 µM,88.9% (inactive)
same,growth,HCT-15 colon; 100 µM,33.4% (inactive)
same,growth,HT29 colon; 10 µM,86% (inactive)
same,growth,HT29 colon; 100 µM,33.1% (inactive)
same,growth,SNB-75 CNS; 10 µM,83.2% (inactive)
same,growth,SNB-75 CNS; 100 µM,57.8% (inactive)
same,growth,SNB-19 CNS; 10 µM,98.2% (inactive)
same,growth,SNB-19 CNS; 100 µM,69.8% (inactive)
same,growth,U251 CNS,55.5% [100 µM] (inactive)
same,growth,PC-3 prostate; 10 µM,59.5% (inactive)
same,growth,PC-3 prostate; 100 µM,15% (inactive)
same,growth,SK-MEL-5 melanoma; 10 µM,93.3% (inactive)
same,growth,SK-MEL-5 melanoma; 100 µM,32.2% (inactive)
same,growth,UACC-62 melanoma; 10 µM,82.6% (inactive)
same,growth,UACC-62 melanoma; 100 µM,29.8% (inactive)
same,growth,LOX IMVI melanoma,79.2% (inactive)
same,growth,SK-MEL-28 melanoma; 10 µM,118% (inactive)
same,growth,SK-MEL-28 melanoma; 100 µM,45.6% (inactive)
same,growth,SK-MEL-2 melanoma; 100 µM,26% (inactive)
same,growth,EKVX NSCLC; 100 µM,52.8% (inactive)
same,growth,SN12C renal; 10 µM,95.9% (inactive)
same,growth,SN12C renal; 100 µM,38.8% (inactive)
same,growth,UO-31 renal; 10 µM,54.6% (inactive)
same,growth,UO-31 renal; 100 µM,37.1% (inactive)
same,growth,TK-10 renal; 10 µM,95.4% (inactive)
same,growth,TK-10 renal; 100 µM,87.8% (inactive)
same,growth,ACHN renal; 10 µM,86.4% (inactive)
same,growth,ACHN renal; 100 µM,56.9% (inactive)
same,growth,CAKI-1 renal; 10 µM,127% (inactive)
same,growth,CAKI-1 renal; 100 µM,30.3% (inactive)
same,growth,A498 renal; 10 µM,98.6% (inactive)
same,growth,A498 renal; 100 µM,102% (inactive)
same,growth,CCRF-CEM leukemia; 100 µM,45.5% (inactive)
same,growth,MOLT-4 leukemia; 10 µM,67.1% (inactive)
same,growth,MOLT-4 leukemia; 100 µM,9.6% (active)
Nc1nc(=S)c2ncn(C3OC(CO)C(O)C3O)c2[nH]1 (centres undefined),growth,HCT-15 colon; 10 µM,107% (inactive) and 9.43% (active)
same,growth,HT29 colon; 10 µM,100% (inactive) and 14.3% (inactive)
same,growth,SNB-75 CNS; 10 µM,101% (inactive) and 27.5% (inactive)
same,growth,SNB-19 CNS; 10 µM,107% (inactive) and 78.6% (inactive)
same,growth,U251 CNS,105% (inactive) and 54.1% (inactive)
same,growth,PC-3 prostate; 10 µM,33.4% (inactive)
same,growth,SK-MEL-5 melanoma; 10 µM unless noted,116% (inactive) and 22.7% (inactive)
same,growth,UACC-62 melanoma; 10 µM,102% (inactive) and 0.101% (active)
same,growth,LOX IMVI melanoma,104% (inactive) and 7.31% (active)
same,growth,SK-MEL-28 melanoma; 10 µM,115% (inactive) and 50.8% (inactive)
same,growth,SK-MEL-2 melanoma; 10 µM,93% (inactive) and 15.6% (inactive)
same,growth,EKVX NSCLC; 10 µM,110% (inactive) and 23.3% (inactive)
same,growth,SN12C renal; 10 µM,107% (inactive) and 26% (inactive)
same,growth,UO-31 renal; 10 µM,95.4% (inactive) and 19.8% (inactive)
same,growth,TK-10 renal; 10 µM,120% (inactive) and -8.09% (active)
same,growth,ACHN renal; 10 µM,112% (inactive) and 17.2% (inactive)
same,growth,CAKI-1 renal; 10 µM,113% (inactive) and -8.94% (active)
same,growth,A498 renal; 10 µM,125% (inactive) and 29.6% (inactive)
same,growth,CCRF-CEM leukemia; 10 µM,96.4% (inactive) and 24.2% (inactive)
same,growth,MOLT-4 leukemia; 10 µM,100% (inactive) and 13.4% (inactive)
CCCC1CCC(=C2C(=O)CCC2=O)O1 (centres undefined),growth,HCT-15 colon; 10 µM,105% (inactive) and 92% (inactive)
same,growth,HT29 colon; 10 µM,94.2% (inactive) and 97.4% (inactive)
same,growth,SNB-75 CNS; 10 µM,81.8% (inactive) and -17.8% (active)
same,growth,SNB-19 CNS; 10 µM,99.7% (inactive) and 98.9% (inactive)
same,growth,U251 CNS,102% (inactive) and 98.5% (inactive)
same,growth,PC-3 prostate; 10 µM,95.1% (inactive) and 103% (inactive)
same,growth,SK-MEL-5 melanoma; 10 µM unless noted,88.6% (inactive) and 102% (inactive)
same,growth,UACC-62 melanoma; 10 µM,86.8% (inactive) and 93.7% (inactive)
same,growth,LOX IMVI melanoma,94.5% (inactive) and 97.6% (inactive)
same,growth,SK-MEL-28 melanoma; 10 µM,103% (inactive)
same,growth,SK-MEL-2 melanoma; 10 µM,116% (inactive) and 125% (inactive)
same,growth,EKVX NSCLC; 10 µM,86.2% (inactive) and 101% (inactive)
same,growth,SN12C renal; 10 µM,90.5% (inactive) and 101% (inactive)
same,growth,UO-31 renal; 10 µM,84.8% (inactive) and 96.3% (inactive)
same,growth,TK-10 renal; 10 µM,98.2% (inactive) and 118% (inactive)
same,growth,ACHN renal; 10 µM,95.7% (inactive) and 96.2% (inactive)
same,growth,CAKI-1 renal; 10 µM,93.9% (inactive) and 90.5% (inactive)
same,growth,A498 renal; 10 µM,108% (inactive) and 105% (inactive)
same,growth,CCRF-CEM leukemia; 10 µM,123% (inactive) and 99.8% (inactive)
same,growth,MOLT-4 leukemia; 10 µM,134% (inactive) and 120% (inactive)
